The values that follow come from the supplement of paper PMC6853941.

A number with no mark means an inactive call.

This assay relates to MCF10A. Nature of the assay: perturbation Mahalanobis distance of morphological profile vs DMSO controls (Mahalanobis distance (SD units)); higher = stronger morphological change, active = 7 or more. Particulars: 72 h. As to the method:
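MCF10A cells were seeded onto drugs dispensed acoustically into 384-well plates, using one dose per drug chosen from its human peak plasma concentration, and incubated for 72 h at 37 °C. Cells were stained for DNA, tubulin and mitochondria and imaged; 78 CellProfiler features were extracted, plate-normalised and compared with DMSO wells.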

Setting [1] is: screen batch: Batch2_Mahalanobis_Distance.
[2] abbreviates: screen batch: Batch1_Mahalanobis_Distance.

With `Cc1oncc1C(=O)Nc1ccc(C(F)(F)F)cc1` [Leflunomide] (333.1 µM), under setting [1], the “perturbation Mahalanobis distance” value was 2.68. As to `CCn1cc(C(=O)O)c(=O)c2cc(F)c(N3CCNCC3)nc21` [Enoxacin] (62.4 µM), the “perturbation Mahalanobis distance” value is 7.28 (active) under setting [2] and 4.85 under setting [1]. For `COc1cc2ncnc(Nc3ccc(F)c(Cl)c3)c2cc1OCCCN1CCOCC1` [Gefitinib] (34.7 µM), the “perturbation Mahalanobis distance” value under setting [1] is 3.28. As to `O=C1CN(/N=C/c2ccc(-c3ccc([N+](=O)[O-])cc3)o2)C(=O)N1` [Dantrolene] (23.9 µM), the “perturbation Mahalanobis distance” value was 2.62 under setting [2] and 3.85 under setting [1]. Turning to `CC1=NS(=O)(=O)c2cc(Cl)ccc2N1` [Diazoxide] (86.7 µM), the “perturbation Mahalanobis distance” value under setting [2] was 2.69. With `Clc1ccc(C(c2ccccc2Cl)C(Cl)Cl)cc1` (configuration not stated) [Mitotane] (62.5 µM), the “perturbation Mahalanobis distance” value was 3.41 under setting [2] and 4.02 under setting [1]. On the same counts, the results for `CC(N=C(NC#N)Nc1ccncc1)C(C)(C)C` (configuration not stated) [Pinacidil] (8.3 µM) are 4.94 and 4.16.

Take `CC(C)C(=O)Nc1ccc([N+](=O)[O-])c(C(F)(F)F)c1` [Flutamide] (27.2 µM): the “perturbation Mahalanobis distance” value was 4.39 under setting [2] and 6.63 under setting [1]. On to `C[C@@H]1O[C@@]2(CS1)CN1CCC2CC1` [Cevimeline] (1.5 µM), for which the “perturbation Mahalanobis distance” value is, setting by setting: under setting [2], 3.07; under setting [1], 3.45. On the same counts, the results for `COC(=O)C1=C(C)NC(C)=C(C(=O)OCC(C)C)C1c1ccccc1[N+](=O)[O-]` (configuration not stated) [Nisoldipine] (13 µM) are 2.36 and 2.36. `O=C(Nc1ccc([N+](=O)[O-])cc1Cl)c1cc(Cl)ccc1O` [Niclosamide] (5.3 µM): under setting [1], the “perturbation Mahalanobis distance” value was 5.7. For `NC[C@@H]1O[C@H](O[C@H]2[C@@H](O)[C@H](O[C@@H]3[C@@H](O)[C@H](N)C[C@H](N)[C@H]3O[C@H]3O[C@H](CO)[C@@H](O)[C@H](O)[C@H]3N)O[C@@H]2CO)[C@H](N)[C@@H](O)[C@@H]1O` [Paromomycin] (332.3 µM), the “perturbation Mahalanobis distance” value under setting [2] was 4.01. On to `Cc1cc(C)cc(OCC2CNC(=O)O2)c1` (configuration not stated) [Metaxalone] (38.4 µM), for which the “perturbation Mahalanobis distance” value by setting is: under setting [2], 3.33; under setting [1], 4.58.

As to `O=C1CCc2ccc(OCCCCN3CCN(c4cccc(Cl)c4Cl)CC3)cc2N1` [Aripiprazole] (3.3 µM), the “perturbation Mahalanobis distance” value runs as follows: under setting [2], 2.24; under setting [1], 2.92. `CN(C)[C@@H]1C(O)=C(C(N)=O)C(=O)[C@@]2(O)C(O)=C3C(=O)c4c(O)cccc4[C@@](C)(O)[C@H]3C[C@@H]12` [Tetracycline] (45 µM): the “perturbation Mahalanobis distance” value under setting [2] is 4.19 and the “perturbation Mahalanobis distance” value under setting [1] is 2.42.

Regarding `C[C@](N)(Cc1ccc(O)cc1)C(=O)O` [Metyrosine] (71.7 µM), the “perturbation Mahalanobis distance” value reads like this: under setting [2], 3.87; under setting [1], 3.02. The matching figures for `Nc1ccc(C(=O)O)c(O)c1` [4-Aminosalicylic Acid] (130.6 µM): 12.9 (active) and 13.9 (active).

`CN(C)CC[C@@H](c1ccc(Cl)cc1)c1ccccn1` [Dexchlorpheniramine] (0.15 µM): the “perturbation Mahalanobis distance” value is, setting by setting: under setting [2], 2.03; under setting [1], 2.67.

As to `O=C1Nc2ccc(Cl)cc2[C@@](C#CC2CC2)(C(F)(F)F)O1` [Efavirenz] (28.8 µM), the “perturbation Mahalanobis distance” value reads like this: under setting [2], 3.91; under setting [1], 4.25. On the same counts, the results for `COc1ccccc1OCC(O)CN1CCN(CC(=O)Nc2c(C)cccc2C)CC1` (configuration not stated) [Ranolazine] (37.4 µM) are 2.73 and 3.08.

As to `OC[C@H]1O[C@@H](n2cnc3c2NC=NC[C@H]3O)C[C@@H]1O` [Pentostatin] (55.9 µM), the “perturbation Mahalanobis distance” value is 4.44 under setting [2] and 3.34 under setting [1]. On the same counts, the results for `CC(=O)NO` [Acetohydroxamic Acid] (523.5 µM) are 4.11 and 4.24. On to `CCCCc1oc2ccc(NS(C)(=O)=O)cc2c1C(=O)c1ccc(OCCCN(CCCC)CCCC)cc1` [Dronedarone] (1.3 µM), for which the “perturbation Mahalanobis distance” value under setting [2] was 3.58 and the “perturbation Mahalanobis distance” value under setting [1] is 2.07. On the same counts, the results for `Clc1ccc2c(c1)C(N1CCNCC1)=Nc1ccccc1O2` [Amoxapine] (9.6 µM) are 2.24 and 3.6. The matching figures for `CO[C@H]1CC2CC[C@@H](C)[C@@](O)(O2)C(=O)C(=O)N2CCCC[C@H]2C(=O)O[C@H]([C@H](C)C[C@@H]2CC[C@@H](OCCO)[C@H](OC)C2)CC(=O)[C@H](C)/C=C(\C)[C@@H](O)[C@@H](OC)C(=O)[C@H](C)C[C@H](C)/C=C/C=C/C=C/1C` [Everolimus] (0.95 µM): 5.37 and 9.89 (active). The matching figures for `NCCCC(N)(C(=O)O)C(F)F` (configuration not stated) [Eflornithine] (319.5 µM): 2.24 and 2.74.

Consider `C#C[C@]1(O)CC[C@H]2[C@@H]3CCc4cc(O)ccc4[C@H]3CC[C@@]21C` [Ethinyl Estradiol] (23 µM), for which the “perturbation Mahalanobis distance” value is, setting by setting: under setting [2], 5.9; under setting [1], 3.63. On the same counts, the results for `COc1ccc(C[C@@H]2c3cc(OC)c(OC)cc3CC[N@+]2(C)CCC(=O)OCCCCCOC(=O)CC[N@@+]2(C)CCc3cc(OC)c(OC)cc3[C@H]2Cc2ccc(OC)c(OC)c2)cc1OC` [Cisatracurium Besylate] (18.1 µM) are 5.34 and 4.5. On the same counts, the results for `Cn1nnc2c(C(N)=O)ncn2c1=O` [Temozolomide] (70.6 µM) are 3.51 and 2.12. In the case of `Nc1nc(Cl)nc2c1ncn2[C@@H]1O[C@H](CO)[C@@H](O)[C@@H]1F` [Clofarabine] (7.5 µM), the “perturbation Mahalanobis distance” value under setting [2] was 10.2 (active) and the “perturbation Mahalanobis distance” value under setting [1] was 16.5 (active).

Turning to `CCCCN1C[C@H](O)[C@@H](O)[C@H](O)[C@H]1CO` [Miglustat] (92.6 µM), the “perturbation Mahalanobis distance” value runs as follows: under setting [2], 2.56; under setting [1], 3.14. Consider `O=C1CCC(N2C(=O)c3ccccc3C2=O)C(=O)N1` (configuration not stated) [Thalidomide] (19.4 µM), for which the “perturbation Mahalanobis distance” value is 2.34 under setting [2] and 2.83 under setting [1]. The matching figures for `OC(CCCN1CCCCC1)(c1ccccc1)c1ccccc1` [Diphenidol] (2.6 µM): 2.49 and 3.04. On the same counts, the results for `CCCN[C@H]1CCc2nc(N)sc2C1` [Pramipexole] (0.15 µM) are 2.79 and 2.65. As to `N[C@@H](CC(=O)N1CCn2c(nnc2C(F)(F)F)C1)Cc1cc(F)c(F)cc1F` [Sitagliptin] (4.8 µM), the “perturbation Mahalanobis distance” value runs as follows: under setting [2], 2.76; under setting [1], 2.49.

With `C[C@H]1O[C@@H](O[C@H]2[C@@H](O)C[C@H](O[C@H]3[C@@H](O)C[C@H](O[C@H]4CC[C@@]5(C)[C@H](CC[C@@H]6[C@@H]5CC[C@]5(C)[C@@H](C7=CC(=O)OC7)CC[C@]65O)C4)O[C@@H]3C)O[C@@H]2C)C[C@H](O)[C@@H]1O` [Digitoxin] (0.16 µM), the “perturbation Mahalanobis distance” value was 12.1 (active) under setting [2] and 17.9 (active) under setting [1]. On the same counts, the results for `O=C1CC2(CCCC2)CC(=O)N1CCCCN1CCN(c2ncccn2)CC1` [Buspirone] (0.05 µM) are 1.84 and 3.36. On the same counts, the results for `COc1cc(C(=O)NS(=O)(=O)c2ccccc2C)ccc1Cc1cn(C)c2ccc(NC(=O)OC3CCCC3)cc12` [Zafirlukast] (0.26 µM) are 2.19 and 1.99. The matching figures for `CCc1c2c(nc3ccc(O)cc13)-c1cc3c(c(=O)n1C2)COC(=O)[C@]3(O)CC` [7-Ethyl-10-Hydroxy-Camptothecin] (16.78 µM): 2.85 and 2.55. Take `OC(c1cc(C(F)(F)F)nc2c(C(F)(F)F)cccc12)C1CCCCN1` (configuration not stated) [Mefloquine] (23.8 µM): the “perturbation Mahalanobis distance” value by setting is: under setting [2], 13.3 (active); under setting [1], 17.1 (active). On the same counts, the results for `CCc1c2c(nc3ccc(OC(=O)N4CCC(N5CCCCC5)CC4)cc13)-c1cc3c(c(=O)n1C2)COC(=O)[C@]3(O)CC` [Irinotecan] (16.8 µM) are 11.9 (active) and 16.6 (active). On the same counts, the results for `CO[C@H]1O[C@@H]2O[C@@]3(C)CC[C@H]4[C@H](C)CC[C@@H]([C@H]1C)[C@@]24OO3` [Artemether] (3.9 µM) are 1.96 and 2.48. On the same counts, the results for `O=C(O)[C@H]1OC(Oc2ccc([C@@H]3[C@@H](CC[C@@H](O)c4ccc(F)cc4)C(=O)N3c3ccc(F)cc3)cc2)[C@H](O)[C@@H](O)[C@@H]1O` (some centres not stated) [Ezetimibe Glucuronide] (47 µM) are 2.38 and 2.09. As for `N=c1nc(N2CCCCC2)cc(N)n1O` [Minoxidil] (6 µM), the “perturbation Mahalanobis distance” value reads like this: under setting [2], 6.53; under setting [1], 2.8. For `Nc1nc2ccc(OC(F)(F)F)cc2s1` [Riluzole] (4.3 µM), the “perturbation Mahalanobis distance” value reads like this: under setting [2], 2.51; under setting [1], 3.82. On the same counts, the results for `CC[C@H]1OC(=O)[C@H](C)[C@@H](O[C@H]2C[C@@](C)(OC)[C@@H](O)[C@H](C)O2)[C@H](C)[C@@H](O[C@@H]2O[C@H](C)C[C@H](N(C)C)[C@H]2O)[C@](C)(O)C[C@@H](C)CN(C)[C@H](C)[C@@H](O)[C@]1(C)O` [Azithromycin] (6.7 µM) are 3.29 and 4.74. On the same counts, the results for `CCC1(c2ccccc2)NC(=O)N(C)C1=O` (configuration not stated) [Mephenytoin] (343.8 µM) are 3.16 and 3.69. On the same counts, the results for `Nc1nc(NC2CC2)c2ncn(C3C=C[C@H](CO)C3)c2n1` (some centres not stated) [Abacavir] (74.4 µM) are 3.81 and 2.47.

As for `Nc1c2c(nc3ccccc13)CCCC2` [Tacrine] (0.25 µM), the “perturbation Mahalanobis distance” value is 2.25 under setting [2] and 2.5 under setting [1]. On the same counts, the results for `CCN(CC)C(=S)S` [Sodium Diethyldithiocarbamate Trihydrate] (10 µM) are 3.67 and 3.24.

Consider `COc1cc(C(=O)NCc2ccc(OCCN(C)C)cc2)cc(OC)c1OC` [Trimethobenzamide] (257.426.762 µM), for which the “perturbation Mahalanobis distance” value runs as follows: under setting [2], 2.9; under setting [1], 5.46.
